This is part of a sample that, as a whole, favours compounds with a hit. Of some 79,000 tested, about 15% had one in any assay. A number with no mark means an inactive call. Activity calls are given as the source filed them. No stated cut-off is given here; in the data, active means growth inhibition above about 70%; inactive means the rest.
Experiments:
[1] = NCI Yeast Anticancer Drug Screen. Data for the rad50 strain (AID 155);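 further: 0% = growth of vehicle-only cultures of the same strain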; conditions: S. cerevisiae rad50 strain growth inhibition, hits give high values
Outline: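 Genetically altered yeast (DNA repair pathway); compound treatment; growth inhibition vs vehicle ctrl.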

[2] = NCI Yeast Anticancer Drug Screen. Data for the mec2-1 strain (AID 157); conditions: S. cerevisiae mec2-1 strain, hits give high values
Outline: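 Vehicle-treated cultures served as reference for growth inhibition of compound-exposed mec2-1 yeast.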

[3] = NCI Yeast Anticancer Drug Screen. Data for the sgs1 mgt1 strain (AID 161);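 further: 0% = growth of cultures given vehicle only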; conditions: S. cerevisiae sgs1 mgt1 strain, hits give high values
Outline: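 Test agents were incubated with a DNA-repair-mutant yeast strain. Growth was then read and compared against vehicle-treated controls.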

[4] = NCI Yeast Anticancer Drug Screen. Data for the cln2 rad14 strain (AID 165);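 further: 0% = growth equal to vehicle treated cultures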; conditions: S. cerevisiae cln2 rad14 strain, hits give high values
Outline: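 Each compound was tested on cln2 rad14 yeast. Inhibition of growth was calculated against vehicle-exposed controls.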

[5] = NCI Yeast Anticancer Drug Screen. Data for the bub3 strain (AID 167); conditions: S. cerevisiae bub3 mutant strain, hits give high values
Outline: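 Yeast carrying a defined mutation is treated with each compound, and growth is compared with that of vehicle-exposed cells to give inhibition.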

[6] = NCI Yeast Anticancer Drug Screen. Data for the mlh1 rad18 strain (AID 175); conditions: S. cerevisiae mlh1 rad18 strain growth inhibition, hits give high values
Outline: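 Vehicle-treated cultures served as the reference for growth inhibition in a yeast strain carrying DNA damage repair alterations exposed to each compound.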

[7] = at 5.0 µM (retest, dose inferred, filed as 0.5)
[8] = at 50.0 µM (retest, dose inferred, filed as 5.0)

SMILES	growth inhibition [1, 7]	growth inhibition [1, 8]	growth inhibition ([1]; at 50.0 µM)	growth inhibition [2, 7]	growth inhibition [2, 8]	growth inhibition ([2]; at 50.0 µM)	growth inhibition [3, 7]	growth inhibition [3, 8]	growth inhibition ([3]; at 50.0 µM)	growth inhibition [4, 7]	growth inhibition [4, 8]	growth inhibition ([4]; at 50.0 µM)	growth inhibition [5, 7]	growth inhibition [5, 8]	growth inhibition ([5]; at 50.0 µM)	growth inhibition [6, 7]	growth inhibition [6, 8]	growth inhibition ([6]; at 50.0 µM)
Nc1cccc2c1[nH]c(=O)c1ccccc12	7%	70% (active)	78.8% (active)	5%	31%	64%	2%	33%	51.9%	-4%	40%	77.9% (active)	-3%	98% (active)	75.8% (active)	9%	97% (active)	91.2% (active)
Nc1cc2c(cc1/C=C(\C(=O)O)c1ccccc1)OCO2	-1%	-4%	52.2%	-11%	-8%	-8.75%	-5%	-8%	56%	-4%	9%	-24.6%	-6%	2%	-5.95%	-3%	-2%	15.2%
COc1ccc(N2C(=O)C(=O)C(C(C)=O)C2=O)cc1 (stereo not given)	-1%	0%	99.2% (active)	-2%	6%	99.3% (active)	1%	2%	99.4% (active)	-4%	7%	99% (active)	1%	3%	99.3% (active)	-8%	4%	99.2% (active)
Cn1cc(CCC(=O)C2C=CC=CC2=NC(=O)CCCl)c2ccccc21 (stereo not given)	11%	7%	-3.6%	7%	-6%	12.8%	-1%	-20%	-4%	14%	14%	14.3%	11%	7%	8.95%	-2%	1%	-17.1%
Cc1ccc2c(c1)C1(SC(C)C(=O)N1c1ccc(Cl)cc1)C(=O)N2CN1CCOCC1 (stereo not given)	5%	98% (active)	18.6%	-4%	97% (active)	5.5%	-3%	95% (active)	0.4%	-4%	92% (active)	-17.3%	11%	97% (active)	16%	11%	98% (active)	29.9%
Oc1ccccc1C(=NNc1ccccc1)c1ccccc1O	40%	96% (active)	94.8% (active)	27%	98% (active)	94.8% (active)	46%	97% (active)	94.8% (active)	49%	97% (active)	95.8% (active)	42%	98% (active)	95.8% (active)	70% (active)	98% (active)	90.9% (active)
COC(=O)[C@]1(C)CCC[C@]2(C)c3ccc(C(C)C)cc3C(=O)C[C@@H]12	5%	87% (active)	95.9% (active)	4%	90% (active)	99% (active)	1%	93% (active)	96.2% (active)	4%	82% (active)	89.5% (active)	6%	88% (active)	97.7% (active)	-9%	73% (active)	94.5% (active)
C[C@H]1CC[C@@H]2[C@@H](C)[C@H]3[C@H](C[C@H]4[C@@H]5CC=C6C[C@@H](O)CC[C@]6(C)[C@H]5C[C@H](O)[C@]34C)N2C1	-6%	8%	-17.8%	19%	-7%	-45.2%	-3%	0%	-7.65%	16%	-2%	38.9%	1%	-6%	-47.1%	1%	7%	3%
COc1cc(C(Sc2ccccc2C(=O)O)Sc2ccccc2C(=O)O)ccc1O	9%	91% (active)	95.5% (active)	12%	88% (active)	95.6% (active)	21%	94% (active)	97.4% (active)	8%	93% (active)	81.6% (active)	12%	97% (active)	87.9% (active)	14%	95% (active)	98.5% (active)
CCn1c2nc(=O)n(C)c(=O)c-2[n+]([O-])c2cc(C)ccc21	16%	70% (active)	70.5% (active)	8%	33%	26.4%	4%	27%	44.5%	-2%	7%	25.1%	-1%	13%	14.9%	0%	49%	10.8%
